# According to PubChem BioAssay (NCATS):
# Unmarked numbers belong to inactive results. Results filed as inconclusive are left out. The source made the active and inactive calls. Unless noted, calls come from the whole dose curve; as a rule, active = well fitted curve in either direction with a large enough effect (not every such curve was filed as active); inconclusive = small, poorly fitted or top-dose-only effect, or another doubt; inactive = flat fitted curve, though single readings scatter.
# Experiments:
# [1] = Stat Signaling Pathway (AID 446); settings: ME-180 SIE beta-lactamase reporter, IL-6 stimulated, 5 h; at 17.2 µM (top of the series) unless noted;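 note: ME-180 cervical cancer cells given 40 pM IL-6 alongside compound; SIE-controlled beta-lactamase reporter measured as 460/530 nm FRET emission ratio; % is set by controls: 0 for no effect and ±100 for the full control effect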
# Summary of the method: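 Compound effects on IL-6-induced STAT reporter activity were measured in ME-180 cells. After overnight culture, cells were co-treated with 40 pM IL-6 for 5 hrs before beta-lactamase substrate loading at room temperature.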
# [2] = biological target: Glucocorticoid receptor (Homo sapiens) (UniProt P04150); assay: GR-GFP Redistribution (AID 450;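 active = compounds whose dose series gives a full or clear partial fitted curve of increased nuclear translocation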; note: potency is the fitted concentration of half-maximal effect)
# Sequence of Glucocorticoid receptor (Homo sapiens) (P04150 whole entry, looked up, the tested form may be a part): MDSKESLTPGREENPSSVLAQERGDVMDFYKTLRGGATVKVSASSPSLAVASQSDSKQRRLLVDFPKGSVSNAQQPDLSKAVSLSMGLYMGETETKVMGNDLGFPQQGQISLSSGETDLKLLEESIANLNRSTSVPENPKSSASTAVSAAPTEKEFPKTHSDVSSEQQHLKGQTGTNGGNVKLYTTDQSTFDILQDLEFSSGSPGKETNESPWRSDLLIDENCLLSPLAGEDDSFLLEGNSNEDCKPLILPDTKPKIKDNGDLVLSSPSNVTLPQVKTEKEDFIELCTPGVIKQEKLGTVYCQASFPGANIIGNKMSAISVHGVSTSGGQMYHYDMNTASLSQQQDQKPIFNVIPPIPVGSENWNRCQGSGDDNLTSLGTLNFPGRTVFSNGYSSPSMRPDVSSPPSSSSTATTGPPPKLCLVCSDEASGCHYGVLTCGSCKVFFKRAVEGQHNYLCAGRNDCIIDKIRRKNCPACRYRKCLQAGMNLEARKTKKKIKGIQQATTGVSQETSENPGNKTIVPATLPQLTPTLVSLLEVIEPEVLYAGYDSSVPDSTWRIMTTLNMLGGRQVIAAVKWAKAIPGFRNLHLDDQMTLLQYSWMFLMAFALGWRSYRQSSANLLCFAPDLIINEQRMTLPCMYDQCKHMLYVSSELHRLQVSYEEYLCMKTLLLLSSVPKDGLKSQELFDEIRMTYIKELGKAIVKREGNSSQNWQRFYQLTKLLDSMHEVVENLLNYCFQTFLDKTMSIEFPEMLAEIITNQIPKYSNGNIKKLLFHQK
# [3] = biological target: Glucocorticoid receptor (Homo sapiens) (UniProt P04150); assay: GR-EFC Redistribution (AID 451; calls by dose curve; note: potency is the fitted concentration of half-maximal effect); settings: CHO-K1 GR-EFC translocation, beta-gal luminescence, 2 h
# Summary of the method: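 CHO-K1 cells expressing nuclear EA and GR-ED fragments of b-gal; compounds titrated up to 46 uM final, 2 h at 37 C. GR nuclear translocation read as complemented b-gal luminescence after 1 h RT detection.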
# [4] = biological target: 3',5'-cyclic-AMP phosphodiesterase 4B (Homo sapiens) (UniProt Q07343); assay: qHTS Assay for Inhibitors of PDE-IV (AID 607; active = well fitted activation curve with a large enough effect in the main read-out, with a control signal flat, not every such curve was filed as active; note: % of control where 0% means no effect)
# Sequence of 3',5'-cyclic-AMP phosphodiesterase 4B (Homo sapiens) (Q07343 whole entry, looked up): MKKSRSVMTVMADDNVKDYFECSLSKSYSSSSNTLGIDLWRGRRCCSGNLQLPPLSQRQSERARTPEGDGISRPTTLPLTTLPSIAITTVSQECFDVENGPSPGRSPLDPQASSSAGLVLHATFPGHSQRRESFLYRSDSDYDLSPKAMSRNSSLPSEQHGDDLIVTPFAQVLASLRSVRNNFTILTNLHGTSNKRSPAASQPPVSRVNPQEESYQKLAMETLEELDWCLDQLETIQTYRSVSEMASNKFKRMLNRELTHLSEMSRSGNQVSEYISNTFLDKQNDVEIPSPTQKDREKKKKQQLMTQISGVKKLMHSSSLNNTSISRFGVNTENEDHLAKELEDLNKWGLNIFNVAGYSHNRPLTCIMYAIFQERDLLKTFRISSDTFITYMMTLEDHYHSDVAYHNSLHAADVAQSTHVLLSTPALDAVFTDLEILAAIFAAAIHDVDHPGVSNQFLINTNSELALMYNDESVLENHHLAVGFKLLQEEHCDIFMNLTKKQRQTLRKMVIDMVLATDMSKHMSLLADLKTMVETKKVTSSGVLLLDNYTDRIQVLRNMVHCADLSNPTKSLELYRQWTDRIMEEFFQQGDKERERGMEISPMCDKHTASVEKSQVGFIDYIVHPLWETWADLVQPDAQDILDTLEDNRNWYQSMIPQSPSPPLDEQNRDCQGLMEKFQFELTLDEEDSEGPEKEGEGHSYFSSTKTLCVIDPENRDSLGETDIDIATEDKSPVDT
# Summary of the method: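 ACTOne HEK293 cells carry a modified cAMP-gated CNG channel and express endogenous PDE4; plated 1000 cells/well, compounds up to 22.9 uM final. Membrane-potential dye fluorescence (ex 535/em 590) was read; parental cells received 10 uM forskolin + 100 uM RO 20-1724.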
# [5] = biological target: Guanine nucleotide-binding protein G(i) subunit alpha-1 (Homo sapiens) (UniProt P63096); assay: qHTS Assay for Inhibitors of RGS12 GoLoco Motif Activity (Green Fluorophore) (AID 879; active = well fitted curve in the direction sought with a large enough effect; an effect the other way counts as inactive or inconclusive;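 note: 0% = labeled peptide with Gαi1 and full inhibition = labeled peptide alone without protein; negative values mean loss of peptide binding seen as reduced polarization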)
# Sequence of Guanine nucleotide-binding protein G(i) subunit alpha-1 (Homo sapiens) (P63096 whole entry, looked up): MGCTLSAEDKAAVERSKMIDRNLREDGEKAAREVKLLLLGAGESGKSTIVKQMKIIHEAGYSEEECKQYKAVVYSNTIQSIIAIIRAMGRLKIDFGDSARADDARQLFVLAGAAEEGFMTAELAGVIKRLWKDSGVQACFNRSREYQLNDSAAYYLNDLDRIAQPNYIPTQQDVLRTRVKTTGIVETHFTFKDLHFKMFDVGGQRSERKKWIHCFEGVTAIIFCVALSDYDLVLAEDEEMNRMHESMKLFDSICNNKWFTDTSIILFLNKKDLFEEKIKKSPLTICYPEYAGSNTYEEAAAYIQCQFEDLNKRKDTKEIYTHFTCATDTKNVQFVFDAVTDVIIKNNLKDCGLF
# Summary of the method: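 A drop in FITC polarization marked displacement of the FITC-tagged RGS12 GoLoco peptide (10 nM) from Gαi1 (50 nM). Compounds were incubated 10 min at room temperature in Tris pH 7.5 buffer containing 150 mM NaCl, 0.1 mM GDP and 0.05% NP40; unlabeled peptide titration served as control.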
# [6] = qHTS Assay for Identification of Small Molecule Antagonists for Thrombopoietin (TPO) Signaling Pathway (AID 918; active = well fitted curve in the direction sought with a large enough effect; an effect the other way counts as inactive or inconclusive; note: potency is the fitted concentration of half-maximal effect; nearly all actives have a fitted effect of over 60% in size); settings: TPO-dependent cell signaling reporter, antagonist mode
# Summary of the method: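 Inhibitors of TPO signaling are sought by stimulating IL-3-starved murine Ba/F3 cells (human TPO receptor, Glycoprotein IIb-driven luciferase) with TPO at its EC50 of 26 pM alongside compound. After 24 hrs at 37 C, reporter luminescence is measured.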
# [7] = biological target: Pyruvate kinase (Leishmania mexicana) (UniProt Q27686); assay: qHTS Validation Assay for Inhibitors of Leishmania Mexicana Pyruvate Kinase (AID 945; active = well fitted curve in the direction sought with a large enough effect; an effect the other way counts as inactive or inconclusive;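 note: 0% = DMSO only neutral control wells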)
# Sequence of Pyruvate kinase (Leishmania mexicana) (Q27686 2-499 E452W): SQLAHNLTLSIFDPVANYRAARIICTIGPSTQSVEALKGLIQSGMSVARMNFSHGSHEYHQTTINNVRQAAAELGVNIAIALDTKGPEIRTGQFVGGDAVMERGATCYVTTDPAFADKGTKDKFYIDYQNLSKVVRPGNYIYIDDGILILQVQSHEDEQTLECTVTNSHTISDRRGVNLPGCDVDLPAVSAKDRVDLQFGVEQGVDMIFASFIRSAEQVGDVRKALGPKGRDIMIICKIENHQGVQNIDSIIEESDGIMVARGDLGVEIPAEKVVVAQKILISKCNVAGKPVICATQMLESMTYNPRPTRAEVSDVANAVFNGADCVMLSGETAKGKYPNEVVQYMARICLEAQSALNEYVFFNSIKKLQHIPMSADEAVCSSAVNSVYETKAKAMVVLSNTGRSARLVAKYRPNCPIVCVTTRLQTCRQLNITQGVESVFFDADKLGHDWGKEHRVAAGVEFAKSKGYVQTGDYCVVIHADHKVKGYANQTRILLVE
# Summary of the method: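 LmPYK E451W 0.2 nM; 0.5 mM PEP, 0.1 mM ADP, 7 mM MgCl2, 50 mM KCl, imidazole pH 7.2, 0.01% Tween 20, 0.05% BSA; 1 h RT; PKLight luminescence; DMSO-normalized.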
# [8] = biological target: Pyruvate kinase PKM (Homo sapiens) (UniProt P14618); assay: qHTS Assay for Activators of Human Muscle Pyruvate Kinase (AID 954; active = well fitted curve in the direction sought with a large enough effect, not every such curve was filed as active;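 note: 0% = uninhibited enzyme and -100% = no enzyme or full thiadiazolimine inhibition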)
# Sequence of Pyruvate kinase PKM (Homo sapiens) (P14618 whole entry, looked up): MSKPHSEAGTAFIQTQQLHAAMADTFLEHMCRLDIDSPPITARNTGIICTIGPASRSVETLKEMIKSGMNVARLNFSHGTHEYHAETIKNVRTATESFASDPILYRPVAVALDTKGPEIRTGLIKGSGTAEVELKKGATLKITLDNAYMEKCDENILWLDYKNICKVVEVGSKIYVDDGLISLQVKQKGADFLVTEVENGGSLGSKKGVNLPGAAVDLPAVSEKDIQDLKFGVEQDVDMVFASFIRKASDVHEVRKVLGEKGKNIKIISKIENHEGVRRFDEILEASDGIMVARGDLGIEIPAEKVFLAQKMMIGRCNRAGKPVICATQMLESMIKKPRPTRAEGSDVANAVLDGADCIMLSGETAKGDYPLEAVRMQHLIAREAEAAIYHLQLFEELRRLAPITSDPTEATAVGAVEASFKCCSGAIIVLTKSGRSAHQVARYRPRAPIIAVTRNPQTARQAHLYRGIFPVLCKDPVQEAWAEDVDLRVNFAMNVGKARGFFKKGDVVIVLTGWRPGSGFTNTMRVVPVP
# Summary of the method: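 A coupled luminescent readout tracked ATP made from ADP by purified PKM2. Final conditions included 0.1 nM enzyme, PEP and ADP at 0.5 and 0.1 mM, pH 7.2 imidazole buffer with BSA, and a one-hour room-temperature reaction.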
# [9] = biological target: Alpha-galactosidase A (Homo sapiens) (UniProt P06280); assay: Counterscreen for Glucocerebrosidase Inhibitors: qHTS Assay for Human alpha-Galactosidase at pH 4.5 (AID 992; active = well fitted curve in the direction sought with a large enough effect; an effect the other way counts as inactive or inconclusive; note: 0% is about no effect)
# Sequence of Alpha-galactosidase A (Homo sapiens) (P06280 whole entry, looked up): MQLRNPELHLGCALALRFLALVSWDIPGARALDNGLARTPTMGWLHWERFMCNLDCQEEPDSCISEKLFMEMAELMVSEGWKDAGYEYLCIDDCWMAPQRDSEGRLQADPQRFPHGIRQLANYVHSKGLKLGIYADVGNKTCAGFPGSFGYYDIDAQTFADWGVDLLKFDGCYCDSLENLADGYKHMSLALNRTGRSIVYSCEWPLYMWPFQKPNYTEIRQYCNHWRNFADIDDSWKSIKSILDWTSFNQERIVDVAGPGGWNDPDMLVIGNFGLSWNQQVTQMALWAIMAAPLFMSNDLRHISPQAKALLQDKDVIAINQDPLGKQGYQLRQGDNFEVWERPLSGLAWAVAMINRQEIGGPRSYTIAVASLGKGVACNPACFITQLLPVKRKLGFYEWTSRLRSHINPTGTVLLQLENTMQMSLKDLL
# Summary of the method: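 Citrate buffer pH 4.5, Tween-20 0.005%. Enzyme 2 nM, substrate 80 uM, 20 min RT. Stop pH 10. Fluorescence Ex 365/Em 440. AC50 by Hill fit.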
# [10] = biological target: alpha-glucosidase (Oryza sativa, rice) (UniProt Q653V4); assay: Counterscreen for Glucocerebrosidase Inhibitors: qHTS Assay for Rice alpha-Glucosidase at pH 5.0 (AID 997; active = well fitted curve in the direction sought with a large enough effect; an effect the other way counts as inactive or inconclusive;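 note: 0% = full activity with enzyme and -100% = basal without enzyme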)
# Summary of the method: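 Endpoint fluorogenic assay at pH 5.0: compounds (0.7 nM to 77 uM) titrated against 4 nM rice enzyme and 400 uM 4-MU-alpha-glucoside for 20 min at room temperature; NaOH/glycine stop, read ex 365/em 440 nm, Hill-fitted AC50.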
# [11] = qHTS Assay for Identification of Small Molecule Agonists for Hypoxia Response Element Signaling Pathway (AID 914; active = well fitted activation curve with a large enough effect in the signal ratio, with a control signal flat, not every such curve was filed as active; the % refers to the signal ratio; note: potency is the fitted concentration of half-maximal effect); settings: ME-180 HRE-bla reporter, beta-lactamase ratio, CoCl2, 17 h; activation: active compounds read high
# Summary of the method: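 ME-180 cells carrying an HRE-driven beta-lactamase reporter were treated with compounds in a titration series plus an EC50 level of CoCl2 for 17 h at 37 degrees Celsius; CCF4 readout as the 460nm/530nm ratio gave AC50 values.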
smiles,measurement,setting,value
COc1cccc(-c2nc(N3CCCCC3C)c3ccccc3n2)c1O (configuration not stated),"activity, negative = inhibition",[1],-21.7%
same,Potency,[2],> 20.6 µM
CCOC(=O)CC(=O)CSc1nc(N)c(C#N)c(-c2ccc(Cl)cc2)c1C#N,"activity, negative = inhibition",[1],-16.4%
same,Potency,[2],> 20.6 µM
N#CC1=C(N)NC(SCc2ccc(F)cc2)=C(C#N)C12CCCCC2,"activity, negative = inhibition",[1],-24.1%
same,Potency,[2],> 20.6 µM
Cc1coc2c(O)cc3c(c12)OC1(N2CCCCC2)C(=O)NCCCC31 (configuration not stated),"activity, negative = inhibition",[1],-21.8%
same,Potency,[2],> 20.6 µM
CN1Cc2c(N3CCOCC3)nc(SCc3ccccc3)c(C#N)c2CC1(C)C,"activity, negative = inhibition",[1],-1.83%
same,Potency,[2],> 20.6 µM
Cc1c(C)c2c(c(C)c1O)CC[C@@](C)(CN1CCN(c3cc(N4CCCC4)nc(N4CCCC4)n3)CC1)O2,"activity, negative = inhibition",[1],19.8% [at 38 µM]
same,Potency,[2],> 46 µM
same,Potency,[3],> 46 µM
same,Potency,[4],inactive
same,outcome,[5],inactive
same,Potency,[6],10 µM (active)
same,Potency,[7],inactive
same,outcome,[8],inactive
same,outcome,[9],inactive
same,outcome,[10],inactive
CCN(CC)c1ccc(-c2nn3c(-c4cccnc4)nnc3s2)cc1,"activity, negative = inhibition",[1],-29.8%
same,Potency,[2],> 20.6 µM
Cc1c(C)c2cc(Cl)c(O)c(CN3CCN(C)CC3)c2oc1=O,"activity, negative = inhibition",[1],11.1%
same,Potency,[2],> 20.6 µM
same,Potency,[11],7.94 µM (active)
COc1ccc(C2C=C(c3ccc(C)cc3)Nc3ncnn32)cc1 (configuration not stated),"activity, negative = inhibition",[1],-14.5%
same,Potency,[2],> 20.6 µM
